mHTT-CaM PPI inh: disrupts binding of mutant huntingtin to calmodulin; P42858; AlphaScreen His-mHTT/GST-CaM binding, luminescence; inhibition, % at 15 µM; 190,000 compounds, 3.6% hits; AID 1671202;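 also: 0% = both proteins with DMSO and 100% = one protein alone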
Pf apPOL block: Pf-apPOL DNA polymerase inhibition; 210,000 compounds, 0.25% hits; AID 1794808; Recombinant Pf-apPOL, molecular beacon fluorescence, 1.5 h; inhibition, % at 10 µM
An asterisk follows results filed as active; ! = not confirmed by another sample. The entries come from a sample that favours hits as a whole. Rule as the data show it: active = inhibition above about 50%; inactive = the rest.

Results for CNC(=O)N1CCCC(c2cccc(C(=O)NCc3ccc(OC)c(OC)c3)c2)C1 (centres undefined) ?
mHTT-CaM PPI inh: 11; Pf apPOL block: -5

Results for COc1ccc(S(=O)(=O)Nc2ccc3c(c2)OCO3)cc1Br ?
mHTT-CaM PPI inh: 24

Results for CSc1ccc(N2CC(c3nnc(NC(=O)c4cccs4)o3)CC2=O)cc1 (centres undefined) ?
mHTT-CaM PPI inh: 64*; Pf apPOL block: 1

How did Brc1ccc(CNc2ccc3c(c2)ncn3-c2ccccc2)cc1 do in these assays?
mHTT-CaM PPI inh: 95*; Pf apPOL block: 24

What do the screens show for `O=C1Nc2ccc(Br)cc2/C1=C/c1ccccc1F`?
mHTT-CaM PPI inh: 31; Pf apPOL block: -1

Results for CC(=O)N(C1=C(N2CCOCC2)C(=O)c2ccccc2C1=O)c1ccc(Cl)c(Cl)c1 ?
mHTT-CaM PPI inh: 96*; Pf apPOL block: -8

How did O=C(CSc1ccc(F)cc1)Nc1nnc(Cc2cccs2)o1 do in these assays?
mHTT-CaM PPI inh: 33; Pf apPOL block: -12

Results for COc1ccccc1-c1ccc(C=CC(=O)c2ccco2)o1 ?
mHTT-CaM PPI inh: 58*; Pf apPOL block: -9

Results for O=C(NCCn1ncccc1=O)c1csc(-n2cccc2)n1 ?
mHTT-CaM PPI inh: -10; Pf apPOL block: -2

What do the screens show for `O=C(Nc1cccc(N=Cc2cc(Br)ccc2O)c1)c1ccco1`?
mHTT-CaM PPI inh: 26; Pf apPOL block: -8

What do the screens show for `N#CC1=C(N)n2c(s/c(=C\c3ccc([N+](=O)[O-])cc3)c2=O)=C(C#N)C1c1ccc([N+](=O)[O-])cc1` (centres undefined)?
mHTT-CaM PPI inh: 14; Pf apPOL block: -6

What do the screens show for `Clc1ccc(-c2noc(CSC3=NCCN3)n2)cc1`?
Pf apPOL block: -10

What do the screens show for `CN1/C(=C\Sc2ccccc2[N+](=O)[O-])C(C)(C)c2ccccc21`?
mHTT-CaM PPI inh: 76*; Pf apPOL block: 1

What do the screens show for `CC(Oc1ccccc1F)C(=O)NCCOc1ccc(-c2ccccn2)nn1` (centres undefined)?
mHTT-CaM PPI inh: 100*; Pf apPOL block: -9

Results for N=C1S/C(=C\c2ccc(-c3ccccc3F)o2)C(=O)N1c1nccs1 ?
mHTT-CaM PPI inh: 27; Pf apPOL block: 1

What do the screens show for `COc1ccc(C=Nc2ccc3ncccc3c2)cc1`?
mHTT-CaM PPI inh: 31; Pf apPOL block: -2

How did Cc1cccc(C=C2Oc3c(ccc(O)c3CN(C)C)C2=O)c1 do in these assays?
mHTT-CaM PPI inh: 5; Pf apPOL block: -12

How did Cc1cccc(S(=O)(=O)N2CCC(c3nc4cccnc4n3C)C2)c1 (centres undefined) do in these assays?
mHTT-CaM PPI inh: -1; Pf apPOL block: -4

How did COc1ccccc1C(CCN(Cc1ccccc1)C(C)=O)c1ccc2c(c1)OCO2 (centres undefined) do in these assays?
mHTT-CaM PPI inh: 99*; Pf apPOL block: -4

How did O=C(CSc1nccn1-c1cccc(Cl)c1)Nc1cc(C(F)(F)F)ccc1Cl do in these assays?
mHTT-CaM PPI inh: 13; Pf apPOL block: -5

What do the screens show for `Fc1ccc(-c2noc(Cc3nnc(-c4ccccc4)o3)n2)cc1`?
mHTT-CaM PPI inh: -12; Pf apPOL block: -4

What do the screens show for `CCc1ccc(NC(=O)c2nnn(CC(=O)Nc3cc(C)ccc3C)c2N)cc1`?
mHTT-CaM PPI inh: -5; Pf apPOL block: 4

Results for CCC(=O)NC1CCc2[nH]c3ccc(C)cc3c2C1 (centres undefined) ?
mHTT-CaM PPI inh: 26; Pf apPOL block: -4

How did Cc1cc(C)n(-c2cc(SCC(=O)N3CCN(c4ccccc4F)CC3)ncn2)n1 do in these assays?
mHTT-CaM PPI inh: -11; Pf apPOL block: -7

What do the screens show for `Fc1ccc(NCc2nc3ccccc3n2Cc2ccccc2)cc1`?
mHTT-CaM PPI inh: 50*; Pf apPOL block: 0

What do the screens show for `CC(C)(C)OC(=O)COc1ccc2c(c1)OC(=Cc1cccc(F)c1)C2=O`?
mHTT-CaM PPI inh: 11; Pf apPOL block: 6

Results for CN(C)c1ccc(CN2CCc3nc(N4CCN(c5ncccn5)CC4)ncc3C2)cc1 ?
mHTT-CaM PPI inh: 100*; Pf apPOL block: -3

How did CCN(CC)C(=O)CSc1nc2n[nH]c(C)c2c(=N)n1-c1ccc(Oc2ccccc2)cc1 do in these assays?
mHTT-CaM PPI inh: 13; Pf apPOL block: -3

Results for Cc1ccc(-c2ccc(CN3C(C)C(=O)N(Cc4cn(CCC5OCCO5)nn4)CCS3(=O)=O)cc2)cc1 (centres undefined) ?
mHTT-CaM PPI inh: -1; Pf apPOL block: -4

What do the screens show for `O=C(NC1CCN(c2ncnc3c2CCC3)C1)c1cnccn1` (centres undefined)?
mHTT-CaM PPI inh: -4; Pf apPOL block: -4

Results for CCN1CCN(Cc2c(O)cc(C)c3c2OC(=Cc2cccnc2)C3=O)CC1 ?
mHTT-CaM PPI inh: 2; Pf apPOL block: -4

What do the screens show for `CC(=O)N1CCc2[nH]c3ccc(C(=O)NCc4ccc(F)cc4)cc3c2C1`?
mHTT-CaM PPI inh: 72*; Pf apPOL block: 4

What do the screens show for `CC1C=C[C@@H]2[C@H](C1)C(=O)N(Cc1ccccc1)[C@H]2c1ccccc1Br` (some centres undefined)?
mHTT-CaM PPI inh: 39; Pf apPOL block: -4

What do the screens show for `CCCCOc1ccc(C(=O)Oc2cc(C)[nH]c(=O)c2[N+](=O)[O-])cc1`?
mHTT-CaM PPI inh: 10; Pf apPOL block: -6

Results for CCN(CC)CC#CC1(O)CCCCC1 ?
mHTT-CaM PPI inh: -3; Pf apPOL block: 0

What do the screens show for `CCOC(=O)N1CCN(c2nnc(SCC(=O)Nc3cc(C)on3)s2)CC1`?
mHTT-CaM PPI inh: -1; Pf apPOL block: -10

What do the screens show for `Cc1cccc(N2CCN(C(=O)c3ccc(Br)cc3)CC2)c1C`?
mHTT-CaM PPI inh: -1; Pf apPOL block: -1

Results for Cc1ccc(CC(=O)N2CCc3c(c(C(=O)NCc4ccc(F)cc4)nn3C)C2)cc1 ?
mHTT-CaM PPI inh: 69*; Pf apPOL block: -9

What do the screens show for `COc1cccc(N2CCN(C(=O)c3ccccc3C)C(C)C2=O)c1` (centres undefined)?
mHTT-CaM PPI inh: -1; Pf apPOL block: -2

How did CCCCC[C@H](C)N1C[C@@H](COCc2ccccc2)Oc2cc(N3CC[C@H](O)C3)ccc2S1(=O)=O do in these assays?
mHTT-CaM PPI inh: 88*; Pf apPOL block: -8

Results for Cc1ccc2c(c1)C(=O)NC1(CCN(C(=O)c3cccc(Cl)c3)CC1)N2C ?
mHTT-CaM PPI inh: 4; Pf apPOL block: 0

How did Clc1ccccc1C1CC(c2ccco2)=Nc2ccccc2S1 (centres undefined) do in these assays?
mHTT-CaM PPI inh: 51*; Pf apPOL block: -2

How did CC(C)c1ccc(C2C3CCCC=C3C(C#N)=C(N)C2(C#N)C#N)cc1 (centres undefined) do in these assays?
mHTT-CaM PPI inh: 55*; Pf apPOL block: 8

What do the screens show for `O=C(Nc1nnc(C2CC(=O)N(c3ccc(F)cc3)C2)o1)c1cccc(F)c1` (centres undefined)?
mHTT-CaM PPI inh: 5; Pf apPOL block: 0

How did COc1ccc(S(=O)(=O)Oc2ccc3c(c2)OC(=Cc2ccco2)C3=O)cc1 do in these assays?
mHTT-CaM PPI inh: -4; Pf apPOL block: -4

How did O=C(c1cc2cn(C3CC3)cc2s1)N1CCN(Cc2ccc3c(c2)OCO3)CC1 do in these assays?
mHTT-CaM PPI inh: 63*; Pf apPOL block: -3

How did N#CC1=C(N)Oc2n[nH]c(-c3ccc(F)cc3)c2C1c1cccc(F)c1 (centres undefined) do in these assays?
mHTT-CaM PPI inh: 12; Pf apPOL block: -4

How did O=C(CSc1nc(-c2ccccc2)c(-c2ccccc2)o1)N1CCOCC1 do in these assays?
mHTT-CaM PPI inh: 56*!; Pf apPOL block: 10
